Results filed as inconclusive are left out. The source made the active and inactive calls. Calls follow the shape of the dose curve; as a rule, active = well fitted curve in the direction sought with a large enough effect; inconclusive = small, poorly fitted or top-dose-only effect, or another doubt; inactive = no such curve, though single readings can be large; an effect the other way counts as inactive or inconclusive.
Experiments:
[1] = S16 Schwann cell viability assay (CellTiter-Glo assay) (AID 624031);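 also: cellular ATP luminescence as a viability measure; nearly all actives have a fitted effect of over 70% in size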
How it was run: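 This viability control uses native rat S16 Schwann cells grown in DMEM plus 10% FBS. After a 24 h compound treatment at 37 °C, CellTiter-Glo luminescence reports ATP content, scaled against DMSO-treated and cell-free wells.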

[2] = S16 Schwann cell PMP22 intronic element firefly luciferase assay (AID 624032); also: nearly all actives have a fitted effect of over 30% in size; also: potency is read from the fitted curve at half-maximal effect
How it was run: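 Rat S16 Schwann cells stably carrying a PMP22 intronic element-driven Fluc reporter were seeded overnight, then exposed to compounds for 24 h at 37 °C. Luminescence was normalized to PTC124 (positive control) and DMSO (0% activity).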

AA1029 = experiment: qHTS profiling for inhibitors of Plasmodium falciparum proliferation (AID 504749); also: nearly all actives have a fitted effect of over 60% in size; also: potency is read from the fitted curve at half-maximal effect; conditions: P. falciparum in erythrocytes, SYBR Green DNA, 72 h; series mostly up to 28.7 µM
How it was run: (§1)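 Parasite proliferation within erythrocytes, 72 h exposure. Endpoint: SYBR Green I fluorescence after overnight lysis at room temperature. Controls: 0.29 uM artemisinin, DMSO.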

AS120 = experiment: as above; conditions: P. falciparum in erythrocytes, SYBR Green DNA, 72 h; series mostly up to 28.7 µM
How it was run: as §1

ATS95 = experiment: as above; conditions: P. falciparum in erythrocytes, SYBR Green DNA, 72 h; series mostly up to 28.7 µM
How it was run: as §1

CP194 = experiment: as above; conditions: P. falciparum in erythrocytes, SYBR Green DNA, 72 h; series mostly up to 28.7 µM
How it was run: as §1

CP247 = experiment: as above; conditions: P. falciparum in erythrocytes, SYBR Green DNA, 72 h; series mostly up to 28.7 µM
How it was run: as §1

CP260 = experiment: as above; conditions: P. falciparum in erythrocytes, SYBR Green DNA, 72 h; series mostly up to 28.7 µM
How it was run: as §1

CP266 = experiment: as above; conditions: P. falciparum in erythrocytes, SYBR Green DNA, 72 h; series mostly up to 28.7 µM
How it was run: as §1

CP297 = experiment: as above; conditions: P. falciparum in erythrocytes, SYBR Green DNA, 72 h; series mostly up to 28.7 µM
How it was run: as §1

DFO2036 = experiment: as above; conditions: P. falciparum in erythrocytes, SYBR Green DNA, 72 h; series mostly up to 28.7 µM
How it was run: as §1

DIV14 = experiment: as above; conditions: P. falciparum in erythrocytes, SYBR Green DNA, 72 h; series mostly up to 28.7 µM
How it was run: as §1

GB4 = experiment: as above; conditions: P. falciparum in erythrocytes, SYBR Green DNA, 72 h; series mostly up to 28.7 µM
How it was run: as §1

ICS = experiment: as above; conditions: P. falciparum in erythrocytes, SYBR Green DNA, 72 h; series mostly up to 28.7 µM
How it was run: as §1

P93_24 = experiment: as above; conditions: P. falciparum in erythrocytes, SYBR Green DNA, 72 h; series mostly up to 28.7 µM
How it was run: as §1

P94_40 = experiment: as above; conditions: P. falciparum in erythrocytes, SYBR Green DNA, 72 h; series mostly up to 28.7 µM
How it was run: as §1

PAD = experiment: as above; conditions: P. falciparum in erythrocytes, SYBR Green DNA, 72 h; series mostly up to 28.7 µM
How it was run: as §1

PC26 = experiment: as above; conditions: P. falciparum in erythrocytes, SYBR Green DNA, 72 h; series mostly up to 28.7 µM
How it was run: as §1

SC27B = experiment: as above; conditions: P. falciparum in erythrocytes, SYBR Green DNA, 72 h; series mostly up to 28.7 µM
How it was run: as §1

TAB165 = experiment: as above; conditions: P. falciparum in erythrocytes, SYBR Green DNA, 72 h; series mostly up to 28.7 µM
How it was run: as §1

Measured: Potency

CC1(C)S[C@@H]2[C@H](N)C(=O)N2C1C(=O)O (stereo partly drawn)
inactive: [1] | [2] | AA1029 | AS120 | ATS95 | CP194 | CP247 | CP260 | CP266 | CP297 | DFO2036 | DIV14 | GB4 | ICS | P93_24 | P94_40 | PAD | PC26 | SC27B | TAB165

C[C@H](N)Cc1ccccc1
inactive: [1] | [2] | AA1029 | AS120 | ATS95 | CP194 | CP247 | CP260 | CP266 | CP297 | DFO2036 | GB4 | ICS | P93_24 | P94_40 | PAD | PC26 | SC27B | TAB165

CCCCCC(O)C1C(=O)OC(C)C(O)\C=C/C=C\C=C/C=C\C=C(\C)C(O)C(O)C(O)CC(O)CC(O)CC(O)CC(O)CC1O (stereo not drawn)
inactive: [1] | [2] | AA1029 | AS120 | ATS95 | CP194 | CP247 | CP260 | CP266 | CP297 | DFO2036 | DIV14 | GB4 | ICS | P93_24 | P94_40 | PAD | PC26 | SC27B | TAB165

O=[N+]([O-])OC1CO[C@H]2C(O[N+](=O)[O-])COC12 (stereo partly drawn)
inactive: [1] | [2] | AA1029 | AS120 | ATS95 | CP194 | CP247 | CP260 | CP266 | CP297 | DFO2036 | DIV14 | GB4 | ICS | P93_24 | P94_40 | PAD | PC26 | SC27B | TAB165

CCOC(=O)/C=C(C)/C=C/CC(C)CCCC(C)C (stereo not drawn)
inactive: [1] | [2] | AA1029 | AS120 | ATS95 | CP194 | CP247 | CP260 | CP266 | CP297 | DFO2036 | DIV14 | GB4 | ICS | P93_24 | P94_40 | PAD | PC26 | SC27B | TAB165

CN1C2CCC1C(C(=O)O)C(OC(=O)c1ccccc1)C2 (stereo not drawn)
inactive: [1] | [2] | AA1029 | AS120 | ATS95 | CP194 | CP247 | CP260 | CP266 | CP297 | DFO2036 | DIV14 | GB4 | ICS | P93_24 | P94_40 | PAD | PC26 | SC27B | TAB165

CCCCCCC(=O)O[C@H]1CC[C@H]2[C@@H]3CCC4CC(=O)C=C(C)[C@]4(C)[C@H]3CC[C@]12C (stereo partly drawn)
inactive: [1] | AA1029 | AS120 | ATS95 | CP194 | CP247 | CP266 | CP297 | DFO2036 | DIV14 | GB4 | P93_24 | P94_40 | PAD | PC26 | SC27B | TAB165
active: [2] 11.4 µM | ICS 10 µM

COc1ccc2c3c1O[C@H]1[C@@H](O)C=C[C@H]4C(C2)NCCC341 (stereo partly drawn)
inactive: [1] | [2] | AA1029 | AS120 | ATS95 | CP194 | CP247 | CP260 | CP266 | CP297 | DFO2036 | DIV14 | GB4 | ICS | P93_24 | P94_40 | PAD | PC26 | SC27B | TAB165

C[C@@H]1CC[C@H]2[C@@H](C)C(=O)O[C@@H]3OC4(C)CC[C@@H]1C32OO4 (stereo partly drawn)
active: AA1029 11.2 nM | AS120 7.1 nM | ATS95 11.2 nM | CP194 16.9 nM | CP247 10 nM | CP260 10 nM | CP266 19 nM | CP297 15.1 nM | DFO2036 7.1 nM | DIV14 7.6 nM | GB4 6.7 nM | ICS 0.0025 µM | P93_24 3.5 nM | P94_40 2.8 nM | PAD 7.1 nM | PC26 7.6 nM | SC27B 7.1 nM | TAB165 3.2 nM

C#CCN1CC(=O)N(COC(=O)[C@@H]2[C@@H](C=C(C)C)C2(C)C)C1=O
inactive: [1] | AA1029 | AS120 | ATS95 | CP194 | CP247 | CP260 | DFO2036 | DIV14 | GB4 | ICS | P93_24 | P94_40 | PAD | PC26 | SC27B | TAB165

OCC(O)[C@H]1O[C@@H]2O[C@H](C(Cl)(Cl)Cl)O[C@@H]2[C@H]1O (stereo partly drawn)
inactive: [1] | [2] | AA1029 | AS120 | ATS95 | CP194 | CP247 | CP260 | CP266 | CP297 | DFO2036 | DIV14 | GB4 | ICS | P93_24 | P94_40 | PAD | PC26 | SC27B | TAB165
